Screening results as filed in PubChem.
JMJD2A Tudor: inhibitors of human JMJD2A Tudor domain | O75164 | AlphaScreen JMJD2A-Tudor / H3K4me3 peptide binding | 4.4% of 390,000 active | Potency, µM (highest dose often 114 µM), inactives show at the top dose activity change, negative = inhibition, usual class: inhibitors; further: on the % scale 0 is the no-effect control and ±100 the full control effect; nearly all actives have a fitted effect of over 50% in size
HP1b chromo inh: blocks HP1-beta chromodomain binding to methylated histone tails. P83916. AlphaScreen HP1-beta / biotin-H3K9me3 peptide binding. Potency, µM (top dose mostly 114 µM), for inactives: at the highest dose activity change, negative = inhibition, usual class: inhibitors. 0.56% of 390,000 active. AID 540317; further: nearly all actives have a fitted effect of over 70% in size
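Compound inhibition of the preformed complex between 50 nM HP1-beta and 50 nM biotinylated H3K9me3 peptide was read by AlphaScreen. Buffer was PBS pH 7.4 with 0.01% Tween-20. Incubations ran 30 min at room temperature, with 10 ug/mL donor/acceptor beads.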
G9a block: G9a (human) methyltransferase inhibition; 8.8% of 350,000 active; Potency, µM (top dose mostly 102 µM), without a hit: at the top dose activity, negative = inhibition, actives largely listed as inhibitors; AID 504332; Q96KQ7; G9a H3K9 monomethylation, AlphaScreen, 2 h; further: on the % scale 0 is the no-effect control and ±100 the full control effect; nearly all actives have a fitted effect of over 75% in size
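Chemiluminescent proximity detection of H3K9 monomethylation, read after 10 min bead incubation in the dark. Reaction: 20 nM G9a, 500 nM biotin-H3K9 peptide, 20 uM SAM cofactor, 2 h, room temperature, following 15 min enzyme-compound preincubation.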
BAZ2B block: inhibitors of human BAZ2B bromodomain. Q9UIF8. AlphaScreen BAZ2B-H3K14Ac peptide displacement. Potency, µM (highest dose often 114 µM), for the others: at the highest dose activity change, negative = inhibition, hits mostly inhibitors. 4.4% of 360,000 active; further: on the % scale 0 is the no-effect control and ±100 the full control effect; nearly all actives have a fitted effect of over 60% in size
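Compounds, titrated to a top concentration of 110 uM, were incubated 30 min at room temperature with preformed BAZ2B/acetyl-K14 H3 peptide complex (50 nM each). Proximity signal was measured by AlphaScreen after 20 min with beads.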
12-LOX inh: blocks human arachidonate 12S-lipoxygenase | P18054 | purified 12hLO, xylenol orange hydroperoxide absorbance | Potency, µM (titrated, usually from 108 µM), for the others: top-dose activity change, negative = inhibition, actives largely listed as inhibitors | 1.1% of 580,000 active; further: on the % scale 0 is the no-effect control and ±100 the full control effect
Target sequence (P18054 whole entry, looked up): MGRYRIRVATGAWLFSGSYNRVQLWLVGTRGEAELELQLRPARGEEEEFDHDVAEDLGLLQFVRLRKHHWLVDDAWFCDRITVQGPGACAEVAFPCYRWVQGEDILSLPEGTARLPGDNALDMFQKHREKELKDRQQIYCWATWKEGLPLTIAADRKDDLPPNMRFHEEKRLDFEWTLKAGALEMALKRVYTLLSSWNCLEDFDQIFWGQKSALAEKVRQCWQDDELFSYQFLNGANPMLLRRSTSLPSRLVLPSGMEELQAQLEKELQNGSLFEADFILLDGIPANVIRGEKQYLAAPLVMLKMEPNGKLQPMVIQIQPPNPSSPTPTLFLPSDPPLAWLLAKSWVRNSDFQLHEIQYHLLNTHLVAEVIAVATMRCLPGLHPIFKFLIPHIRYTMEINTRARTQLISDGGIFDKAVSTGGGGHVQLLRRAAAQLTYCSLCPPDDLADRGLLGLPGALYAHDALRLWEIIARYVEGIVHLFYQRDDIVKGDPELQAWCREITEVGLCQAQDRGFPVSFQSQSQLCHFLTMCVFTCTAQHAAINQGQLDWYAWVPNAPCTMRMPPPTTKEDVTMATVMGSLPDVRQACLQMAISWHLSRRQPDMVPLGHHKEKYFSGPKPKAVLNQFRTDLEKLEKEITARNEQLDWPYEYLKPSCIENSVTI
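Hydroperoxide product was detected by ferrous iron/xylenol orange as the 573 to 405 nm absorbance ratio. Arachidonic acid at 40 uM (final) was turned over for 30 min at room temperature by 150 nM human 12hLO, pH 7.0 Hepes buffer, after 15 min compound preincubation.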
Sfp PPTase inh: blocks B. subtilis Sfp PPTase activity; 3.5% of 310,000 active; Biochemical Sfp PPTase activity, qHTS; Potency, µM, for inactives: largest response in the series, negative = inhibition, actives largely listed as inhibitors;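 further: the enzyme is Sfp with the accession as filed and its product quenches rhodamine fluorescence; 0% = enzyme reaction without inhibitor and -100% = no enzyme wells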
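After 15 min at room temperature with compound, 15 nM Sfp received 5 uM rhodamine-CoA plus 12.5 uM BHQ-2-ybbR (50 mM Hepes pH 7.6, 10 mM MgCl2). Rate came from the fluorescence difference over 30 min, ex 525/em 598 nm.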
Starred values were filed as active, the others as inactive; ? = inconclusive; . = not tested or not shown; [ ] = dose if it differs, or a comment. Compounds with a hit are over-represented: about 8.7% of the library has one in this group of screens. The call rests on the fitted dose curve; in most records, active means well fitted curve in the direction sought with a large enough effect; inconclusive means small, poorly fitted or top-dose-only effect, or another doubt; inactive means no such curve, though single readings can be large; an effect the other way counts as inactive or inconclusive. Potency means the concentration at half of the fitted maximal effect.

SMILES | JMJD2A Tudor | HP1b chromo inh | G9a block | BAZ2B block | 12-LOX inh | Sfp PPTase inh
O=C1c2ccccc2C(Nc2cccnc2)N1Cc1ccccc1 (centres undefined) | -14% | 17% | 25µM* | ? | -3% | 10%
S=c1[nH]nc(-c2ccco2)n1/N=C/C=C/c1ccccc1 | 20µM* | -17% | 0.71µM* | -32% | ? | -15%
COc1cccc(CN2C(=O)N(c3cccc(OC)c3)S(=O)(=O)c3ccccc32)c1 | . | . | . | . | -66% | .
Cn1cnc2cc(NCc3ccccc3Cl)ccc21 | ? | -7% | 50µM* | -31% | 0% | 5%
Nc1nc(SCC(=O)c2cccc([N+](=O)[O-])c2)n[nH]1 | -12% | 11% | 2.5µM* | -27% | -14% | ?
CC1=NN(C(N)=S)C(=O)C1N=Nc1c(Br)cc(Br)cc1Br (centres undefined) | 56µM* | -18% | 0%[0.501 µM] | 28µM* | ? | -17%
Nc1ncc(N=Nc2cc(C(=O)O)ccc2Cl)s1 | ? | ? | -132%[59 µM] | 89µM* | ? | ?
Cc1ccc(C(NC(=O)N2CCN(C)CC2)C(Cl)Cl)cc1F (centres undefined) | -14% | 28% | ? | -16% | -4% | 15%
O=C(CN1CCN(S(=O)(=O)c2ccc(F)cc2)CC1)Nc1ccc(Cl)c(C(F)(F)F)c1 | -13% | 30% | 5% | 5% | 0% | 16%
Cc1nc2ccc(C(=O)O)cc2c2c1CC(C)S2 (centres undefined) | ? | -33% | ? | 71µM* | -14% | -20%
COc1cc(OC)c(OC)cc1CN1CCC(O)CC1 | 18µM* | ? | ? | ? | ? | -10%
CSCSC1=C(C#N)C(c2ccccc2Cl)C(C(C)=O)=C(C)N1 (centres undefined) | -29% | 59% | 4µM* | 30% | ? | ?
O=C(CN1C(=O)/C(=C2\SC(=S)N(CCS(=O)(=O)O)C2=O)c2ccccc21)Nc1cccc(Br)c1 | 50µM* | 50µM* | 8.9µM* | 8.9µM* | ? | 56µM*
COc1ccc(/C=N/Nc2ccc([N+](=O)[O-])cc2)cc1Cn1cc([N+](=O)[O-])cn1 | -21%[11.4 µM] | 42% | ? | -31% | 9% | -22%
COc1cccc(-n2cc(C(=O)O)c3c2C(c2cccc(OC)c2OC)CC(=O)N3)c1 (centres undefined) | . | . | . | . | 15% | .
CCOc1ccc(C(=O)N2CCC[C@H]2c2nc(-c3ccccc3Cl)no2)cc1 | . | . | . | . | 50% | .
CCCCCCCCOc1ccc(/C=C(/C#N)C(=O)NCc2ccccc2)cc1 | . | . | . | . | -20% | .
CCn1c2ccccc2c2cc(NC(=O)CN3CCCC3)ccc21 | ? | -14% | ? | -43% | 6% | 6%
Cc1ncc(C(=O)NCc2ccc3[nH]c(-c4ccccc4F)c(C)c3c2)c(C)n1 | . | . | . | . | 6% | .
CCCSc1nnc(NC(=O)CSc2sc3c(O)cc(=O)[nH]c3c2C#N)s1 | 56µM* | -30% | 11µM* | 40µM* | 50µM* | ?
N#Cc1cnn(-c2ccccc2)c1N | -3% | 7% | 13%[59 µM] | . | 7% | -10%
Cc1[nH][nH]c(=O)c1C(c1c(C)[nH][nH]c1=O)c1cn(Cc2ccccc2Cl)c2ccccc12 | ? | ? | 14µM* | ? | ? | -11%
O=C1Nc2ccccc2/C1=C\C(=O)c1ccccc1 | ? | -15% | 25µM* | -26% | ? | ?
N#Cc1nc(-c2ccc(Cl)cc2)oc1N1CCCC1 | . | . | . | . | -8% | .
O=c1cc(-c2ccncc2)oc2c(-c3ccccc3Oc3ccccc3)nccc12 | . | . | . | . | 32µM* | .
SMILES | JMJD2A Tudor | HP1b chromo inh | G9a block | BAZ2B block | 12-LOX inh | Sfp PPTase inh
CCC(Oc1ccccc1F)C(=O)Nc1c(Cl)cccc1Cl (centres undefined) | . | . | . | . | 18% | .
O=S(=O)(c1ccccc1)c1nc(-c2ccco2)oc1NCCN1CCOCC1 | 1% | 36% | ? | -31% | -27% | ?
CCn1c(C)nc2cc(C(=O)NNC(=S)Nc3ccccc3)ccc21 | -10% | 28% | 45µM* | 0% | -1% | 19%
O=C(Nc1cccc(-c2nc3ccccc3s2)c1)[C@@H]1CCCN1C(=O)c1cccs1 | . | . | . | . | 40µM* | .
CC1=CC(C)(C)NC(=S)N1c1ccc(C)cc1 | -11% | 28% | -9%[59 µM] | -2% | -17% | 11%
CCOc1ccc(N2C(=O)CC(NCC#N)C2=O)cc1 (centres undefined) | -26% | -10% | . | -7% | -4% | 56µM*
CC1CC1C(=O)OCC(=O)NNC(=O)COc1ccc(Br)cc1 (centres undefined) | -11% | 27% | -28% | -9% | -18% | .
COc1cc(/C=C2\SC(=O)N(Cc3ccc(F)cc3)C2=O)cc([N+](=O)[O-])c1O | 28µM* | 16µM* | . | 8.9µM* | ? | 12%
CC(=O)Nc1sc(-c2ccc(Cl)cc2)nc1-c1ccccc1 | 2% | 33% | -1% | 2% | 17% | 20%
COc1ccc(C2C(C(=O)OCC(=O)N3CCCCC3)CCC(=O)N2c2ccc(OC)cc2)cc1 (centres undefined) | 2% | 18% | 45µM* | -11% | -52% | 6%
Cc1ccc(C(c2nnnn2C2CCCCC2)N2CCc3ccccc32)cc1 (centres undefined) | -16% | 11% | 1%[59 µM] | -34% | 14% | 3%
O=C(COc1coc(CN2CCc3ccccc32)cc1=O)NCCc1ccccc1 | -23% | 18% | -42% | ? | ? | .
COc1ccc(Cl)cc1-n1nnc(C(=O)Nc2ccc3c(c2)C(=O)OC3)c1C | . | . | . | . | -2% | .
O=C(CSc1nnc(CN2CCOCC2)n1-c1ccccc1)N1CCc2ccccc21 | -2% | 26% | -39%[12.7 µM] | -5% | -1% | 11%
O=C(O)c1cccc(-c2ccc(/C=N/Nc3nn[nH]n3)o2)c1 | 56µM* | 15% | 45µM* | 56µM* | 7% | 45µM*
Cc1ccc(-c2cc(C(=O)Nc3nncs3)c3ccccc3n2)cc1C | . | . | . | . | -36% | .
O=[N+]([O-])c1ccc(N2N=C(c3ccccc3)CC2c2ccccc2O)cc1 (centres undefined) | . | . | ? | -35% | 25µM* | ?
CCNc1nc(NCC)nc(N(C)N)n1 | 28µM* | 50% | 27% | 25µM* | 10% | 10%
Cc1ccc(S(=O)(=O)NC(C)C(=O)NC2CC2)cc1 (centres undefined) | -1% | 28% | 79µM* | -4% | -1% | -3%
COc1ccc(/C=C2\SC(=S)N(CCC(=O)Nc3ccc(C(=O)O)cc3)C2=O)cc1OC | ? | -29% | -37% | -22% | . | 2%
O=S(=O)(c1cccc(-c2csc(N/N=C/c3ccco3)n2)c1)N1CCOCC1 | ? | -15% | 45µM* | ? | -13% | 2%
Cc1ccc(OCC(=O)N/N=C\c2ccc(-c3cccc(C(=O)O)c3)o2)c(C)c1 | -36% | -2% | 35µM* | ? | 9% | ?
